Results on 16 compounds are retold here after ChEMBL document CHEMBL1961873, “Compounds: GSK PKIS; Assays: Nanosyn kinase panel” (2012).
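Also: reported values are mean percent inhibition of NEK2.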

In this experiment the target is T1, Serine/threonine-protein kinase Nek2 (Homo sapiens) (UniProt P51955).
T1 sequence (whole entry): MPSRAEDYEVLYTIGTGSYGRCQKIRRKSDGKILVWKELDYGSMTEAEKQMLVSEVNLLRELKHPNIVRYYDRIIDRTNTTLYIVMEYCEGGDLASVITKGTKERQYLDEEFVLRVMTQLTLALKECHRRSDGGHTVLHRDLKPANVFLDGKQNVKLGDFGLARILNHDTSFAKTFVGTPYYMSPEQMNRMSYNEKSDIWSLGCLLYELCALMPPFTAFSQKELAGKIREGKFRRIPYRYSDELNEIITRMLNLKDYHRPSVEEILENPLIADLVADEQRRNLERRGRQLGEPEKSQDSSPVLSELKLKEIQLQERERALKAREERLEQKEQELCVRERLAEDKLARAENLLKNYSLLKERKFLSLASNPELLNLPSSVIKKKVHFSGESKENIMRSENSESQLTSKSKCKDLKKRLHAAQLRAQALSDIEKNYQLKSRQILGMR
The note with it: at 1 µM.
For the compound `CN1CCN(CCCNc2nc3ccc(Oc4ccc(NC(=O)Nc5cc(C(F)(F)F)ccc5F)cc4)cc3[nH]2)CC1`, the inhibition – broadly, the relative decrease from the control value, in per cent – amounted to 0.01%.

As for `NS(=O)(=O)c1ccc(N/N=C2\C(=O)Nc3ccc(-c4cnco4)cc32)cc1`, the inhibition was found to be 1.79%.

For `O=C1Nc2ccccc2/C1=C/Nc1ccc(-n2cncn2)cc1`, the inhibition amounted to 4.16%.

Take `Cc1nnc(-c2ccc(C)c(-c3ccc(C(=O)NCc4ccc(Cl)cc4)cc3)c2)o1`: the inhibition stood at 3.25%.

Turning to `CN(C)CCCNc1nccc(-c2c(-c3ccc(F)cc3)nn3cc(C(F)(F)F)ccc23)n1`, the inhibition is 1.49%.

Regarding `COc1ccc2ncn(-c3cc(O[C@H](C)c4ccccc4Cl)c(C(N)=O)s3)c2c1`, the inhibition amounted to 10.3%.

`CCS(=O)(=O)c1ccc(OC)c(Nc2ncc(-c3cccc(-c4ccccc4F)c3)o2)c1`: the inhibition is -0.68%.

`O=C(Nc1n[nH]c2cc(-c3ccccc3)ccc12)C1CC1`: the inhibition was determined as 6.37%.

In the case of `COc1ccc(-c2ccc3c(NC(=O)C4CC4)n[nH]c3n2)cc1`, the inhibition came to 1.4%.

In the case of `COc1cc(Nc2ncc3c(C)nc(-c4cccc(C(F)(F)F)c4)n3n2)cc(OC)c1OC`, the inhibition worked out at 37.5%.

In the case of `Cc1ccc(NC(=O)c2ccoc2)cc1-c1ccc(C(=O)NCC2CC2)cc1`, the inhibition is 3.48%.

With `Fc1ccc(-c2nc3n(c2-c2ccncc2)CCS3)cc1`, the inhibition is 4.36%.

For `NS(=O)(=O)c1ccc(N/N=C2\C(=O)Nc3ccc(C(=O)NCCCn4ccnc4)cc32)cc1`, the inhibition came to 5.08%.

Turning to `CCN(CC)Cc1ccc(Nc2nccc(-c3cnn4ncccc34)n2)cc1`, the inhibition is 3.41%.

Take `NC(=O)c1cc(-c2ccc(F)cc2)cc(-c2ccncc2)c1N`: the inhibition worked out at 3.75%.

Take `Nc1nccc(-c2c(-c3ccc(F)cc3)ncn2C2CCC(O)CC2)n1` (stereo unspecified): the inhibition was -3.67%.
